Bioassay records: PubChem, National Center for Advancing Translational Sciences (NCATS)
AMA1 RON2 block = qHTS for Inhibitors of AMA1-RON; Towards Development of Antimalarial Drug Lead: Primary Screen; Plasmodium falciparum AMA1 (3D7) - RON2 peptide interaction; AlphaScreen AMA1-biotinylated RON2 peptide binding; Potency, µM (series often up to 58.2 µM), for inactives: top-dose activity change, negative = inhibition, most hits filed as inhibitors; actives 0.2% (n = 360,000); AID 720542, 2013;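 further: potency means the concentration at half of the fitted maximal effect; 0% = vehicle wells and -100% = peptide control; nearly all actives have a fitted effect of over 45% in size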
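AMA1 (3D7) with his tag at 25 nM final met compounds first, then biotinylated RON2 peptide at 25 nM; detection used donor plus acceptor beads, 10 µg/mL apiece, read by AlphaScreen after 30 min at room temperature.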
Pf growth 96h = Primary qHTS for delayed death inhibitors of the malarial parasite plastid, 96 hour incubation; P. falciparum luciferase reporter growth, 96 h; Potency, µM (titrated, usually from 28.7 µM), for inactives: top-dose activity change, negative = inhibition, hits mostly inhibitors; actives 6.9% (n = 320,000); AID 504834, 2011; further: potency means the concentration at half of the fitted maximal effect; on the % scale 0 is the no-effect control and ±100 the full control effect
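Erythrocytes infected with luciferase-expressing P. falciparum were dispensed at 2% hematocrit and 0.05% parasitemia (final), then incubated with compounds 96 hours at 37 C in 5% CO2. Luminescence after detection reagent addition reported growth.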
Shiga inhibitor = A qHTS for Small Molecule Inhibitors of Shiga Toxin | Vero cells, Shiga toxin protein synthesis inhibition reporter | inhibition, % at 38.7 µM | actives 9.2% (n = 290,000) | AID 2315, 2010; in the data active means inhibition mostly above about 28%, no sharp cut-off; inactive means mostly below about 43%; further: 0% is about no effect
HCV inh = qHTS Assay for Inhibitors of Hepatitis C Virus (HCV); Huh7.5.1 HCVcc-Cre infection, luciferase reporter, 44 h; Potency, µM (titrated, usually from 41.8 µM), for the others: at the highest dose activity change, negative = inhibition, most hits filed as inhibitors; actives 3.4% (n = 340,000); AID 651820, 2012; further: potency means the concentration at half of the fitted maximal effect; on the % scale 0 is the no-effect control and ±100 the full control effect
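Seed cells (1,000/well) for 4 h; treat with compound and infect with HCVcc-Cre, moi about 0.5. Incubate 44 h, then detect luciferase activity.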
CHX counter = Cycloheximide Counterscreen for Small Molecule Inhibitors of Shiga Toxin | actives 12% (n = 300,000) | cell reporter, cycloheximide protein synthesis inhibition counterscreen | max response, % | AID 2314, 2010; in the data active means max response mostly above about 13%, no sharp cut-off; inactive means mostly below about 14%; further: read at 38.3 µM for the half of the compounds with a filed dose; 0% is about no effect
Pf growth 48h = Primary qHTS for delayed death inhibitors of the malarial parasite plastid, 48 hour incubation | P. falciparum luciferase growth in erythrocytes, 48 h | Potency, µM (titrated, usually from 28.7 µM), without a hit: at the top dose activity change, negative = inhibition, usual class: inhibitors | actives 5.9% (n = 310,000) | AID 504832, 2011; further: potency means the concentration at half of the fitted maximal effect; on the % scale 0 is the no-effect control and ±100 the full control effect
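Luminescence readout; reporter = integrated firefly luciferase in P. falciparum. RBC culture at 2% hematocrit, 0.1% parasitemia final, 37 C/5% CO2; decreased signal taken as growth inhibition.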
Active calls of the source: *; ? = inconclusive; / = no result shown; [ ] = dose if it differs, or a comment. This is a sample that favours compounds with a hit; in the whole collection about 21% have one here. Unless noted, the call rests on the fitted dose curve; in most records, active means well fitted curve in the direction sought with a large enough effect; inconclusive means small, poorly fitted or top-dose-only effect, or another doubt; inactive means no such curve, though single readings can be large; an effect the other way counts as inactive or inconclusive.

SMILES	AMA1 RON2 block	Pf growth 96h	Shiga inhibitor	HCV inh	CHX counter	Pf growth 48h
CS(=O)(=O)N1CCN(c2ccc(NC(=O)c3ccc([N+](=O)[O-])o3)cc2)CC1	-2.0%	?	52.9*	?	30.2*	82.9%
CC(C)(CC(=O)O)CC(=O)NNc1ncccc1C#N	4.3%	-12.0%	-5.3	8.2%	-1.3	4.15µM*
CN(c1cccc(NC(=O)c2ccc(C(C)(C)C)cc2)c1)S(C)(=O)=O	36.0%	-10.2%	41.8	?	43.4*	272.3%
COC(=O)C1CCN(C(=O)COc2ccc(S(=O)(=O)N3CCOCC3)cc2Cl)CC1	-2.0%	/	/	2.6%	/	/
CCc1ccc(C(=O)NNc2ccc(F)cc2)cc1	?	33.3%	40.8*	-15.0%	13.7	44.7%
Cc1ccc(S(=O)(=O)NCCc2nnc3ccc(N4CCOCC4)nn23)cc1	0.0%	/	/	/	/	/
Nc1nnc(-c2ccccc2F)s1	4.6%	-7.3%	86.0*	18.5%	20.8*	31.6%
CCc1nc2ccc(C(=O)NCc3ccc4c(c3)OCO4)cn2c1N(CC)Cc1cccc(Br)c1	8.9%	/	/	/	/	/
COc1cccc(NC(=O)CN2CCCCCC2)c1	15.2%	?	/	9.4%	23.1*	113.6%
CN(C)C(=O)C1Cc2ccccc2CN1S(=O)(=O)c1ccc(F)cc1 (stereo unspecified)	10.9%	4.15µM*	-1.1	-2.6%	1.0	7.7%
CS(=O)(=O)N1CCN(c2ccnc3cc(Cl)ccc23)CC1	3.3%	?	-6.7	3.8%	-4.6	2.9%[5.75 µM]
O=C(O)c1cccc(S(=O)(=O)Nc2ccc3c(c2)CCC3)c1	11.1%	4.15µM*	-20.5	14.4%	4.4	39.1%
O=C(Nc1nccs1)c1ccc2nccnc2c1	-0.4%	-63.7%	44.7*	2.4%	23.5*	91.9%
CCN1C[C@@H]2[C@@H]3C(=O)N(Cc4ccccc4)C(=O)[C@@H]3[C@](Cc3ccccc3)(C1=O)N2C(=O)c1ccc(C)cc1	-8.9%	/	/	13.9%	/	/
O=C(N/N=C/c1ccc(N2CCOCC2)cc1)c1ccncc1	7.7%	-9.5%	/	34.2%	/	-21.8%
COc1ccc(CC(=O)Nc2cc(C)ccn2)cc1OC	-15.4%	/	/	3.5%	/	/
Cc1cc(C2=NNC(=NC3CC3)SC2)c(C)n1-c1ccccc1F	19.7%	?	-20.8	11.2µM*	3.5	?
O=C(COC(=O)/C=C/c1cccs1)Nc1cccc(S(=O)(=O)N2CCOCC2)c1	5.4%	1.1%	-1.9	-14.9%	-3.7	?
COc1ccccc1OCCCOc1c(Cl)cc(C)cc1Cl	94.0%	-16.6%	20.6	0.8%	15.2*	-0.5%
CC(=O)Nc1ccc(NC(=O)c2ccc(CN3CCc4ccccc4C3)cc2)cc1	-6.2%	9.28µM*	-7.8	-5.3%	-1.0	?
COc1ccc(N(C(=O)c2ccccc2C)S(=O)(=O)c2cccs2)cc1	-9.1%[2.32 µM]	8.28µM*	8.5	?	-0.4	?
Cc1ccc2nc(NC(=O)C3CCN(S(=O)(=O)c4cccs4)CC3)sc2c1	-12.3%	0.0%	25.8	12.6µM*	-3.8	?
O=C(CSc1ncnc2sc3c(c12)CCCCC3)NCc1ccco1	-14.7%	/	103.4*	11.2µM*	63.1*	-1.1%
CC1(C(=O)Nc2cnc3ccccc3c2)CCN1Cc1cc2ccccc2o1 (stereo unspecified)	3.1%	/	/	/	/	/
Cc1ccc(C(O)Cn2cc([N+](=O)[O-])nc2C)cc1 (stereo unspecified)	-0.2%	-1.5%	-1.8	4.4%	-2.1	2.62µM*
SMILES	AMA1 RON2 block	Pf growth 96h	Shiga inhibitor	HCV inh	CHX counter	Pf growth 48h
COc1ccccc1C(c1nnnn1CS(=O)(=O)c1ccc(C)cc1)N1CCSCC1 (stereo unspecified)	0.3%	99.6%	-19.3	1.2%	-5.2	9.28µM*
O=C(COC(=O)c1ccccc1N1C(=O)C2C3CCC(C3)C2C1=O)c1ccccc1 (stereo unspecified)	-1.9%	2.33µM*	-7.3	3.8%	0.7	16.4%
Cc1ccc(NC(=O)CCSCCc2ccccn2)cc1	-13.3%	?	21.3	12.1%	9.1	-6.2%
C=CCOc1cccc(/C=N/NC(=O)CN2CCCCC2)c1	1.0%	21.6%	-1.7	3.2%	6.9	25.5%
O=C1C=C(c2cccc(Cl)c2O)C[C@@H](c2ccc3c(c2)OCO3)C1	-24.3%	?	/	22.5%	/	11.7µM*
CCc1noc(C)c1C(=O)N1CCSC1=Nc1cccc(Cl)c1C	0.6%	2.94µM*	22.5	-22.8%	0.4	?
Fc1cc(F)cc(NC(=S)NN2CCOCC2)c1	40.2%	?	-3.0	2.7%	1.4	7.7%
C=CCn1c(C)nc2c(cnn2-c2ccccc2)c1=O	5.0%	-23.5%	18.7	-1.6%	14.4*	0.0%
CC1(C)Cc2c(cnn2-c2ccc(F)cc2)C(NC(=O)CCN2CCCCC2=O)C1 (stereo unspecified)	-4.6%	?	28.9	3.5%	8.7	-1.4%
COc1ccc(C(=O)NNC(=O)Cc2nc3ccccc3n2C)cc1	74.4%	/	/	-2.6%	/	/
O=C(c1cccc(S(=O)(=O)N2CCN(c3ccc(F)cc3)CC2)c1)N1CCCCCCC1	23.7%	?	/	?	/	?
CCCCCCN1C2=NCCCN2c2ccccc21	2.5%	11.7µM*	-5.8	?	-1.7	?
c1ccc(-c2ncc3c(ccc4ccccc43)n2)cc1	-4.5%	1.2%	73.8*	3.5%	58.1*	291.2%
O=C(c1[nH]c(C(F)(F)F)nc1-c1ccccc1)N1CCN(c2cccc(C(F)(F)F)n2)CC1	51.5%	/	/	/	/	/
O=C(NCc1ccccc1)c1n[nH]nc1-c1ccccc1O	34.9%	0.0%	50.2	32.6%	18.0*	50.8%
COc1ccc(-c2nc(NC(=O)c3ccco3)sc2C)cc1	-8.8%	/	/	/	/	/
CSc1ccc(/C=N/N2CCN(Cc3ccccc3)CC2)cc1	?	3.7%	49.1*	13.9%	30.0*	20.3%
